# According to PubChem BioAssay (NCATS):
# Values without a mark were called inactive. Results filed as inconclusive are left out. Activity calls are given as the source filed them. Unless noted, the call rests on the fitted dose curve; in most records, active means well fitted curve in the direction sought with a large enough effect; inconclusive means small, poorly fitted or top-dose-only effect, or another doubt; inactive means no such curve, though single readings can be large; an effect the other way counts as inactive or inconclusive.
# Columns and labels:
# [1] = target: Cytochrome P450 1A2 (Homo sapiens) (UniProt P05177); assay: p450-cyp1a2 (AID 410; calls by dose curve)
# Procedure, shortened: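 Luminescent readout of luciferin formed from Luciferin-ME by human CYP1A2; data normalized against complete inhibition by 57 uM furafylline. Enzyme 20nM, substrate 100uM at Km, 100mM KPO4 buffer, 60 min reaction at room temperature.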
# [2] = target: Mitogen-activated protein kinase 10 (Mus musculus) (UniProt Q61831); assay: JNK3 AlphaScreen Assay (AID 530; active means well fitted curve in either direction with a large enough effect, not every such curve was filed as active;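 further: kinase came from lysate of stimulated human HepG2 cells; signal reports phosphorylation of biotinylated GST-cJun 1-79 at Ser73 with 10 µM ATP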)
# Procedure, shortened: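 Pre-activated (IL-1β/TNFα) JNK3 in HepG2 lysates phosphorylates biotin-GST-cJun(1-79), 10 uM ATP; anti-phospho-cJun(Ser73) AlphaScreen read at room temperature, pH 7.6 Tris buffer. Compounds pre-incubated 15 min as titrations.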
# [3] = target: 3',5'-cyclic-AMP phosphodiesterase 4B (Homo sapiens) (UniProt Q07343); assay: qHTS Assay for Inhibitors of PDE-IV (AID 607; active means well fitted activation curve with a large enough effect in the main read-out, with a control signal flat, not every such curve was filed as active)
# Procedure, shortened: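 ACTOne HEK293 cells carry a modified cAMP-gated CNG channel and express endogenous PDE4; plated 1000 cells/well, compounds up to 22.9 uM final. Membrane-potential dye fluorescence (ex 535/em 590) was read; parental cells received 10 uM forskolin + 100 uM RO 20-1724.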
# [4] = target: alpha-glucosidase (Oryza sativa, rice) (UniProt Q653V4); assay: Counterscreen for Glucocerebrosidase Inhibitors: qHTS Assay for Rice alpha-Glucosidase at pH 5.0 (AID 997)
# Procedure, shortened: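 Rice alpha-glucosidase (4 nM final) with 400 uM 4-methylumbelliferyl-alpha-D-glucopyranoside in citrate buffer pH 5.0, 20 min at room temperature, stopped at pH 10; fluorescence 365/440 nm, compounds 0.7 nM–77 uM, AC50 from Hill fits.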
# [5] = S16 Schwann cell PMP22 intronic element beta-lactamase assay (AID 624044; calls by dose curve; further: nearly all actives have a fitted effect of over 15% in size); settings: S16 rat Schwann cells, PMP22 element beta-lactamase FRET, 24 h; ratio activity, negative = inhibition: at 38.3 µM (top of the series)
# Procedure, shortened: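 Rat S16 Schwann cells with beta-Lac driven by a PMP22 intronic element, compound-treated 24 h at 37 °C. LiveBLAzer FRET B/G read: 460 nm normalized to potassium clavulanate vs DMSO; 535 nm FRET as viability; concentration-effect curves classified.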
# [6] = system: 3D7; assay: qHTS profiling for inhibitors of Plasmodium falciparum proliferation (AID 504749); further: nearly all actives have a fitted effect of over 60% in size; further: potency means the concentration at half of the fitted maximal effect; settings: P. falciparum in erythrocytes, SYBR Green DNA, 72 h; series mostly up to 28.7 µM
# Procedure, shortened: (§1)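 P. falciparum-infected erythrocytes (0.3% parasitemia, 2.5% hematocrit) incubated with compound 72 h at 37 C, 5% CO2. Parasite DNA detected by SYBR Green after lysis, overnight at room temperature; normalised to 0.29 uM artemisinin and DMSO.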
# [7] = system: 7G8; assay: as above; settings: P. falciparum in erythrocytes, SYBR Green DNA, 72 h; series mostly up to 28.7 µM
# Procedure, shortened: as §1
# [8] = system: AA1029; assay: as above; settings: P. falciparum in erythrocytes, SYBR Green DNA, 72 h; series mostly up to 28.7 µM
# Procedure, shortened: as §1
# [9] = system: AS120; assay: as above; settings: P. falciparum in erythrocytes, SYBR Green DNA, 72 h; series mostly up to 28.7 µM
# Procedure, shortened: as §1
# [10] = system: ATS189; assay: as above; settings: P. falciparum in erythrocytes, SYBR Green DNA, 72 h; series mostly up to 28.7 µM
# Procedure, shortened: as §1
# [11] = system: ATS95; assay: as above; settings: P. falciparum in erythrocytes, SYBR Green DNA, 72 h; series mostly up to 28.7 µM
# Procedure, shortened: as §1
# [12] = system: C2A; assay: as above; settings: P. falciparum in erythrocytes, SYBR Green DNA, 72 h; series mostly up to 28.7 µM
# Procedure, shortened: as §1
# [13] = system: CP185; assay: as above; settings: P. falciparum in erythrocytes, SYBR Green DNA, 72 h; series mostly up to 28.7 µM
# Procedure, shortened: as §1
# [14] = system: CP191; assay: as above; settings: P. falciparum in erythrocytes, SYBR Green DNA, 72 h; series mostly up to 28.7 µM
# Procedure, shortened: as §1
# [15] = system: CP192; assay: as above; settings: P. falciparum in erythrocytes, SYBR Green DNA, 72 h; series mostly up to 28.7 µM
# Procedure, shortened: as §1
# [16] = system: CP194; assay: as above; settings: P. falciparum in erythrocytes, SYBR Green DNA, 72 h; series mostly up to 28.7 µM
# Procedure, shortened: as §1
# [17] = system: CP201; assay: as above; settings: P. falciparum in erythrocytes, SYBR Green DNA, 72 h; series mostly up to 28.7 µM
# Procedure, shortened: as §1
# [18] = system: CP203; assay: as above; settings: P. falciparum in erythrocytes, SYBR Green DNA, 72 h; series mostly up to 28.7 µM
# Procedure, shortened: as §1
# [19] = system: CP211; assay: as above; settings: P. falciparum in erythrocytes, SYBR Green DNA, 72 h; series mostly up to 28.7 µM
# Procedure, shortened: as §1
# [20] = system: CP215; assay: as above; settings: P. falciparum in erythrocytes, SYBR Green DNA, 72 h; series mostly up to 28.7 µM
# Procedure, shortened: as §1
# [21] = system: CP217; assay: as above; settings: P. falciparum in erythrocytes, SYBR Green DNA, 72 h; series mostly up to 28.7 µM
# Procedure, shortened: as §1
# [22] = system: CP237; assay: as above; settings: P. falciparum in erythrocytes, SYBR Green DNA, 72 h; series mostly up to 28.7 µM
# Procedure, shortened: as §1
# [23] = system: CP238; assay: as above; settings: P. falciparum in erythrocytes, SYBR Green DNA, 72 h; series mostly up to 28.7 µM
# Procedure, shortened: as §1
# [24] = system: CP247; assay: as above; settings: P. falciparum in erythrocytes, SYBR Green DNA, 72 h; series mostly up to 28.7 µM
# Procedure, shortened: as §1
# [25] = system: CP250; assay: as above; settings: P. falciparum in erythrocytes, SYBR Green DNA, 72 h; series mostly up to 28.7 µM
# Procedure, shortened: as §1
# [26] = system: CP252; assay: as above; settings: P. falciparum in erythrocytes, SYBR Green DNA, 72 h; series mostly up to 28.7 µM
# Procedure, shortened: as §1
# [27] = system: CP256; assay: as above; settings: P. falciparum in erythrocytes, SYBR Green DNA, 72 h; series mostly up to 28.7 µM
# Procedure, shortened: as §1
# [28] = system: CP260; assay: as above; settings: P. falciparum in erythrocytes, SYBR Green DNA, 72 h; series mostly up to 28.7 µM
# Procedure, shortened: as §1
# [29] = system: CP262; assay: as above; settings: P. falciparum in erythrocytes, SYBR Green DNA, 72 h; series mostly up to 28.7 µM
# Procedure, shortened: as §1
# Sequence of 3',5'-cyclic-AMP phosphodiesterase 4B (Homo sapiens) (Q07343 whole entry, looked up): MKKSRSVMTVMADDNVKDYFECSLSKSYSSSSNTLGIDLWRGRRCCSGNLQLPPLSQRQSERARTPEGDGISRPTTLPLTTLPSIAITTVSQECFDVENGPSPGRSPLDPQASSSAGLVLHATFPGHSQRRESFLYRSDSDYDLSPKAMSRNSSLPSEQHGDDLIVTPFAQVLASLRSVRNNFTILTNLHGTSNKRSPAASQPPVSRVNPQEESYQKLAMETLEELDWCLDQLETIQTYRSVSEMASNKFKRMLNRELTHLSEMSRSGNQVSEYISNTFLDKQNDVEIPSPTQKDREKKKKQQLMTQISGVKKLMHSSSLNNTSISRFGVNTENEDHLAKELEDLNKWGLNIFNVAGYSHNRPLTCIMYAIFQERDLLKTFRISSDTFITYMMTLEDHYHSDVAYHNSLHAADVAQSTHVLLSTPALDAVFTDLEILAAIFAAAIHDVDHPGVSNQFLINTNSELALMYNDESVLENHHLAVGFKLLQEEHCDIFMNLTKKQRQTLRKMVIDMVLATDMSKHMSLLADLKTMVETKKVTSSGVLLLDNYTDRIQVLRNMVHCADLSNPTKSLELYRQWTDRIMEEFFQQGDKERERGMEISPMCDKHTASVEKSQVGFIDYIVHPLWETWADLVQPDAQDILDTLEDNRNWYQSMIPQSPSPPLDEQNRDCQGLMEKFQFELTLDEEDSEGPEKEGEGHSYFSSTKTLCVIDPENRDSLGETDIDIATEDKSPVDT
# Sequence of Cytochrome P450 1A2 (Homo sapiens) (P05177 whole entry, looked up): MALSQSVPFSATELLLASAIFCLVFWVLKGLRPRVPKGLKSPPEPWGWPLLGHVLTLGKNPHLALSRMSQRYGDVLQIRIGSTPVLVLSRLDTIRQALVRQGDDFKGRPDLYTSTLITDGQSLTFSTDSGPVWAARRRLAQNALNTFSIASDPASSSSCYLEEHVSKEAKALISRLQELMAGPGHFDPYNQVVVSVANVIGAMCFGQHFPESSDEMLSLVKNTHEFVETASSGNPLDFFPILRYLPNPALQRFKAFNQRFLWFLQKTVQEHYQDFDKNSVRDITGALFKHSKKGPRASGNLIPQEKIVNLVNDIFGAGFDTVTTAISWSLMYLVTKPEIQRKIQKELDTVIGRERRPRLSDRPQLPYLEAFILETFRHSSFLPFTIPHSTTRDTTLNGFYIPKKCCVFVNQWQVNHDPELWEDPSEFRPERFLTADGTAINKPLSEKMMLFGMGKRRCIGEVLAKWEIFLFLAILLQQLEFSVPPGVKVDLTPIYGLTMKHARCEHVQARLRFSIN
smiles,measurement,setting,value
C/C=C\C[C@H](C)[C@H](O)[C@H]1C(=O)N[C@@H](CC)C(=O)N(C)CC(=O)N(C)[C@@H](CC(C)C)C(=O)N[C@@H](C(C)C)C(=O)N(C)[C@@H](CC(C)C)C(=O)N[C@@H](C)C(=O)N[C@@H](C)C(=O)N(C)[C@@H](CC(C)C)C(=O)N(C)[C@@H](CC(C)C)C(=O)N(C)[C@@H](C(C)C)C(=O)N1C,Potency,[1],inactive
same,Potency,[2],inactive
same,Potency,[3],inactive
same,outcome,[4],inactive
same,Potency,[5],inactive
same,Potency,[6],3.98 µM (active)
same,Potency,[7],8.91 µM (active)
same,Potency,[8],2.82 µM (active)
same,Potency,[9],3.98 µM (active)
same,Potency,[10],inactive
same,Potency,[11],3.55 µM (active)
same,Potency,[12],3.55 µM (active)
same,Potency,[13],3.55 µM (active)
same,Potency,[14],3.16 µM (active)
same,Potency,[15],6.75 µM (active)
same,Potency,[16],8.49 µM (active)
same,Potency,[17],6.75 µM (active)
same,Potency,[18],13.5 µM (active)
same,Potency,[19],6.75 µM (active)
same,Potency,[20],7.57 µM (active)
same,Potency,[21],3.16 µM (active)
same,Potency,[22],4.47 µM (active)
same,Potency,[23],3.55 µM (active)
same,Potency,[24],3.55 µM (active)
same,Potency,[25],3.55 µM (active)
same,Potency,[26],3.55 µM (active)
same,Potency,[27],3.16 µM (active)
same,Potency,[28],2.82 µM (active)
same,Potency,[29],3.79 µM (active)
